Bioassay records: PubChem BioAssay, The Scripps Research Institute Molecular Screening Center
Most compounds without a hit are left out; they make up all but 5.7% or so of the library.
hcDAF12 agonist: H. contortus DAF-12 nuclear receptor activators, primary screen, cell-based, luminescence, HEK293, lit1-tk-luc reporter. HEK293 hcDAF-12 lit1-tk-luc reporter; 0% DMSO, 100% Δ7-dafachronic acid. activation, % at 6.8 µM. 1.4% of 370,000 active. AID 652067, 2013;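 active = activation above the mean of all tested compounds plus 3 SD, cut at about 5.5% in these data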;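 note: 100% = response to 3 µM Δ7-dafachronic acid high control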
DAX1 inh-1: DAX1 (NR0B1) inhibitors, primary screen, cell-based, HEK293, Gal4-DAX1, luciferase luminescence; 0.99% of 340,000 active; inhibition, % at 6.75 µM; HEK293 Gal4-DAX1 luciferase reporter; Nuclear receptor subfamily 0 group B member 1 (Homo sapiens), P51843;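 active = inhibition above the mean over all tested compounds plus 3 SD, cut at about 4.2% in these data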;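 note: 0% = DAX1-transfected cells with DMSO and 100% = empty-vector control cells with DMSO; inhibition shows as a rise in luminescence from relieved DAX1 repression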
AHR act: AHR activators, primary screen, cell-based, luminescence, luciferase reporter, human | activation, % at 5 µM | Aryl hydrocarbon receptor (Homo sapiens), P35869 | 2.5% of 320,000 active | AHR-responsive luciferase reporter cells; in the data active = activation above about 47%;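 note: 0% = vehicle wells and 100% = reference agonist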
hgDAF12 agonist: H. glycines DAF-12 receptor agonists, primary screen, cell-based, luminescence, HEK293, GAL4 fusion, UAS-luciferase | activation, % at 6.8 µM | Nuclear hormone receptor DAF-12 (Heterodera glycines), GAL4 fusion | 1.8% of 370,000 active | HEK293 GAL4-hgDAF12 UAS-luciferase reporter, agonist luminescence; normalized to butyrate control;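 active = activation above a cutoff set at the mean of all screened compounds plus 3 SD, cut at about 10% in these data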;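 note: 0% = DMSO wells and 100% = sodium butyrate wells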
ssDAF12 agonist: S. stercoralis DAF-12 nuclear receptor activators, primary screen, cell-based, luminescence, HEK293, GRIP1 co-expression, lit1-tk-luc; Nuclear hormone receptor DAF-12 (Strongyloides stercoralis); HEK293 ssDAF-12/GRIP1 lit1-tk-luc reporter; % of 3 µM dafachronic acid response; activation, % at 6.8 µM; 1% of 370,000 active; AID 652126, 2013;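 active = activation above the mean over all tested compounds plus 3 SD, cut at about 0.9% in these data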;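 note: 0% = DMSO-only wells and 100% = 3 µM delta7-dafachronic acid wells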
DAX1 inh-2: DAX1 (NR0B1) inhibitors on StAR promoter, primary screen, cell-based, luminescence, SF-1 (NR5A1), full-length DAX-1 | HEK293T StAR-luciferase reporter, SF-1/DAX-1 repression relief | inhibition, % at 6.8 µM | 1.1% of 370,000 active | AID 652010, 2013;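 active = inhibition above the mean over all tested compounds plus 3 SD, cut at about 3.6% in these data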;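 note: 0% = DAX-1 cells with DMSO and 100% = cells lacking DAX-1 with DMSO; higher inhibition means more luminescence from relief of DAX-1 repression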
The depositor's hits bear a star; . = no result given.

SMILES	hcDAF12 agonist	DAX1 inh-1	AHR act	hgDAF12 agonist	ssDAF12 agonist	DAX1 inh-2
Cc1cc(C)n2nc(N)c(N=Nc3ccccc3)c2n1	-1	-1	60*	6	-1	0
CCOC(=O)c1[nH]c2ccc(OC)cc2c1NC(=O)c1ccc(OC)c(OC)c1	-2	-2	3	0	0	0
Cc1cccc(NC(=O)c2cccc(OC(=S)N3CCOCC3)c2)c1	-2	-1	2	-3	0	-1
CC(C)Oc1ccc(C2NC(=O)c3ccccc3O2)cc1 (configuration not stated)	0	4.4*	-2	-1	0	0
CCOCCCNC(=O)CCC(=O)NNc1nc2ccccc2c2nc(-c3ccccc3)nn12	2	-1	29	1	-1	0
O=C(Nc1ccc(Cl)cn1)Nc1ccccc1F	1	6.9*	39	8	1.6*	0
Cc1ccc(NS(=O)(=O)c2ccc(N/N=C/c3ccncc3)c([N+](=O)[O-])c2)c(C)c1	-1	-1	48*	0	-1	0
COc1ccc(Cc2nnc(NC(=O)CSc3ccc(C)cc3)s2)cc1	-1	-1	5	5	-1	0
COC(=O)c1c(-c2ccccc2)csc1NC1=NS(=O)(=O)c2ccccc21	2	2	16	10	0	3.8*
Cc1ccc(-c2nnc(-c3ccc4c(c3)OCO4)o2)cc1	1	2	79*	8	0	2
Cc1ccccc1NC(=O)CC1C(=O)Nc2ccccc2N1CC(=O)N(C)C1CCS(=O)(=O)C1 (configuration not stated)	0	-1	60*	1	-1	-1
Cc1nc2c(-c3ccccc3)c(C)nn2c(N)c1-c1ccccc1	4	1	-4	8	0	3
C=CCCOc1ccccc1C(N)=O	0	0	1	0	-1	0
CN1C(C(=O)Nc2cccc(O)c2)=CC(c2ccco2)=NS1(=O)=O	1	7.6*	-1	5	-1	0
CCOc1ccc(C2NC(=O)c3ccccc3O2)cc1 (configuration not stated)	4	1	3	2	-1	0
CN(C)/C=C/C(=O)c1ccc(Oc2ccccc2)cc1	-1	1	0	-2	-2	0
O=c1oc2ccc(Cl)cc2nc1/C=C(\O)c1cccs1	5.6*	3	13	3	0	2
Cc1ccc(CSc2nc3ncccc3[nH]2)cc1	3	-1	1	13*	-1	2
O=C(Cn1c(=O)c(=O)n(Cc2ccccc2)c2ccc(Cl)cc21)NCC1CCCO1 (configuration not stated)	0	4.6*	-1	-1	-2	1
O=C(Cc1cccs1)Nc1nnc(SCc2ccc(Br)cc2)s1	-1	-1	48*	4	-1	0
CCCNc1nc(OC(C(F)(F)F)C(F)(F)F)nc(OC(C(F)(F)F)C(F)(F)F)n1	-2	1	2	-3	-1	0
Fc1ccc(C2=CC(c3ccc(Br)o3)n3ncnc3N2)cc1 (configuration not stated)	.	-1	87*	.	.	.
CC(=O)c1cccc(NC(=O)COC(=O)CCc2ccc(S(=O)(=O)N3CCOCC3)cc2)c1	0	4.3*	-1	1	-1	-1
CC(=O)n1c2c(c3ccccc31)OC(N)=C(C#N)C2c1ccc(C(C)C)cc1 (configuration not stated)	5.6*	3	44	-1	-1	0
COc1ccccc1C(=O)Nc1ccc2c(c1)C(=O)NC2=O	-2	-1	58*	2	-1	0
SMILES	hcDAF12 agonist	DAX1 inh-1	AHR act	hgDAF12 agonist	ssDAF12 agonist	DAX1 inh-2
Cc1cc(S(=O)(=O)NCc2cccs2)ccc1-n1cnnn1	-1	-1	0	1	-1	-1
CCCOc1ccc(-c2cn3ccccc3n2)cc1[N+](=O)[O-]	0	0	-1	12*	-1	2
COc1ccc(-c2cc3c(=O)n(CC(=O)Nc4ccc(Cl)cc4)nc(C)n3n2)cc1	6.4*	1	3	1	-1	1
CNc1sc(C(=O)c2ccc(F)cc2)c(N)c1-c1nc2ccccc2s1	2	2	32	1	-1	0
Cc1ccc(/C=c2/sc3n(c2=O)CCCN=3)o1	0	3	-15	6	-1	1
Fc1ccc(C2CC(c3ccco3)=Nc3ccccc3S2)cc1 (configuration not stated)	2	7.0*	4	1	0	-1
O=C1Nc2ccc(Br)cc2/C1=C/C1CC=CCC1 (configuration not stated)	2	0	16	3	1.0*	-1
Cc1ccccc1NS(=O)(=O)c1ccc(C(=O)N2CCN(c3ccccc3O)CC2)cc1	-1	-1	-9	-2	-1	-4
O=[N+]([O-])CC(=Nc1ccc(F)cc1)N/N=C\c1oc(O)c2ccccc12	.	.	54*	.	.	.
O=C(NCc1ccccc1Cl)c1cccc(C(F)(F)F)c1	-2	-1	-2	1	-1	0
CCc1n[nH]c(=O)n1Cn1c(CC)n[nH]c1=O	-1	-1	0	0	-1	0
COc1ccc2[nH]c(=O)c(CNc3ccccc3C)cc2c1	3	2	7	7	1.4*	1
CC(C)C(=O)O/N=C1\CCS(=O)(=O)c2sccc21	1	6.2*	5	2	-1	0
Clc1ccc2c(c1)[C@H]1OCC[C@H]1[C@@H](c1ccco1)N2	5	2	12	8	0	2
CCOCC(=O)Nc1nc2ccccc2s1	3	1	11	10	0	1
CC(C)CC(C)NC(=O)c1ccc(C(F)(F)F)cc1 (configuration not stated)	-3	4.7*	2	0	-1	0
CC(=O)Nc1ccc(NC(=O)COc2ccc(Br)cc2C)cc1	-1	2	2	1	-2	1
Cc1ccc(NC(=O)c2ccc3[nH]c(=O)c(=O)[nH]c3c2)nc1	4	2	5	3	0	0
